Measured values published in PubChem BioAssay (Tox21).
Results filed as inconclusive are left out. A number with no mark means an inactive call. Calls follow the shape of the full dose curve.

assay: qHTS assay to identify small molecule agonists of the NFkB signaling pathway - cell viability counter screen (AID 1159515); conditions: NFkB-bla ME-180 viability, CellTiter-Glo luminescence, 5 h; series mostly up to 61 µM; activity, negative = cytotoxic: at the top concentration; also: nearly all actives have a fitted effect of over 55% in size
From the text: National Center for Advancing Translational Sciences [NCATS]
NIH Chemical Genomics Center [NCGC]
U.S. Environmental Protection Agency [EPA]
National Institutes of Environmental Health Sciences [NIEHS]
National Toxicology Program [NTP]
U.S. Food and Drug Administration [FDA]
Transcription factors and their stimulated target gene expression play pivotal roles across many cellular processes including responses to environmental stimuli. Proper regulation of associated pathways is critical to maintain cell health and function. Constitutive activation of transcription factor pathways has been implicated in tumors as it may block cellular functions such as apoptosis and lead to invasion and metastasis. One important transcription factor that stimulates gene expression in response to cytokines, UV radiation, and other stimuli is nuclear factor-kappa B (NFkB). To measure activation of the NFkB pathway, the CellSensor NFkB-bla ME-180 cell line (Life Technologies, Carlsbad, CA) that stably expresses beta-lactamase reporter gene under the regulation of a NF-kB response element was used. This assay allows measurement of the NFkB pathway activity induced by compounds in a ME-180 cell line. This system quantitates NF-kB activity using a FRET-based assay system where beta-lactamase expression disrupts FRET, allowing for fluorescent measurement of activity. This cell line has been used to screen the Tox21 10K compound library and to identify compounds that induce the NFkB pathway activity. The cytotoxicity of the Tox21 compound library against the NFkB-bla ME-180 cell line was tested in parallel by measuring cell viability using the CellTiter-Glo assay in the same wells.
Tox21 Assay Protocol Summary:
NFkB-bla ME-180 cells were dispensed at 2,000 cells/6 uL of assay medium per well into black wall/clear-bottom 1536-well plates using a Multidrop Combi (ThermoFisher Scientific, Waltham, MA) dispenser. After the assay plates were incubated at 37 C and 5% CO2 for an overnight, 23 nL of compounds dissolved in DMSO, positive controls or DMSO only was transferred to the assay plate by a Pintool station (Kalypsys, San Diego, CA). The assay plates were incubated at 37 C and 5% CO2 for 5 hr. One uL of LiveBLAzer B/G FRET substrate (Life Technologies) was added using a Flying Reagent Dispenser (Aurora Discovery, San Diego, CA) and the plates were incubated at room temperature for 1.5 hr. Fluorescence intensity (405 nm excitation, 460 nm and 530 nm emissions) was measured using an Envision plate reader (PerkinElmer, Shelton, CT). For cytotoxicity, 3 ul/well of CellTiter-Glo reagent was added into the assay plates using an FRD. After 30 min incubation at room temperature, the luminescence intensity was measured using a ViewLux plate reader (PerkinElmer).
% is scaled to controls: 0 for no effect and ±100 for the full control effect.

Structure (SMILES)	activity, negative = cytotoxic
CCCCCCCC/C=C\CCCCCCCC(=O)OCCCC	1.64% [at 28.5 µM]
CCn1ccc(NS(=O)(=O)c2ccc(N)cc2)nc1=O	-5.9%
CC(S)C(=O)NCC(=O)O (stereo not given)	4.26%
Cc1ccccc1C(=O)Nc1ccc(C(=O)N2CCCC(N(C)C)c3ccccc32)cc1 (stereo not given)	-0.569%
C[Si](C)(C)C	3.95%
O=C(CCNNC(=O)c1ccncc1)NCc1ccccc1	-0.45%
CCCCCOC(=O)CCC	-2.36%
COc1ccc2c(c1OC)C(=O)O[C@@H]2[C@H]1c2c(cc3c(c2OC)OCO3)CCN1C	11.6%
CCOCCOCCOCC	-2.61%
CC1(CO)CN(c2ccccc2)NC1=O (stereo not given)	-9.41%
CC(C)N(c1ccccc1)C(C)C	-12.4%
CC(=O)Nc1cccc(C)c1	-10.5% [at 78.8 µM]
ClCCCl	20%
CC(C)=CCOC(=O)c1ccccc1	-7.16%
CN1CCN(CC(=O)N2c3ccccc3C(=O)Nc3cccnc32)CC1	1.12% [at 6.95 µM]
CCCCNC1CC(C)(C)NC(C)(C)C1	-5.29%
CCCN1C[C@H](CSC)C[C@@H]2c3cccc4[nH]cc(c34)C[C@H]21	-7.12%
CC(=O)c1ccc2c(c1)Cc1ccccc1-2	-1.03%
C=C(C)C(=O)OCCOP(=O)(O)OCCOC(=O)C(=C)C	2.21%
Cc1c(I)c(=O)n(-c2ccccc2)n1C	7.63%

Structure (SMILES)	activity, negative = cytotoxic
Nc1ccc(S(=O)(=O)Nc2ccc(Cl)nn2)cc1	-2.03%
CC(C)=O	-0.319%
CC1=CCC(C(C)C)=CC1	1.81%
CCCCCCOC(=O)CC	7%
C=C(C)C(=O)OCCNC(C)(C)C	0.483%
C=C(C)C(=O)OCC(C)(C)COC(=O)C(=C)C	-5.17%
COCCOCCOCCOCCO	-2.57%
COc1cc2c(cc1OC)[C@@H]1CC(=O)[C@@H](CC(C)C)CN1CC2	1.08%
O=C1O[C@@H]2[C@@H](O)[C@H](O)O[C@@H]2[C@H]1O	-5.55%
O=C(O)c1ccc(Cl)cc1Cl	2.35% [at 78.8 µM]
O=C(O)Cc1cn(-c2ccccc2)nc1-c1ccc(Cl)cc1	2.39%
C[C@H](N)[C@H](O)c1cccc(O)c1	14.4%
C=CCCCCCCCCCCCC	-1.44%
COc1ccc2c(c1)C(=O)N(CCc1ccc(S(=O)(=O)NC(=O)NC3CCCCC3)cc1)C(=O)C2(C)C	-11.1%
CC(C)c1ccc2cc(C(C)C)ccc2c1	-0.506%
CCO[Si](CCCS)(OCC)OCC	-0.868%
Cc1ccccc1OCC(O)CO (stereo not given)	2.38%
CCOc1cc(NC(C)=O)ccc1C(=O)OC	-6.91%
COc1nccnc1NS(=O)(=O)c1ccc(N)cc1	10.5%
CC(CN)CC(C)(C)CCN (stereo not given)	17.3% [at 78.8 µM]
